Compounds without any hit were thinned out: in the full panel of roughly 83,000, 20% have a hit.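 Method: cells in 96-well plates; compound added at one concentration; 48 h incubation; percent growth measured; values under 10 scored active.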 Activity calls are given as the source filed them.
Columns and labels:
Test in all cases: NCI-60 one-dose screen, 48 h (100 = growth as untreated, 0 = no growth, -100 = all killed)
Settings in all cases: 10 µM unless noted
SK-MEL-2 melanoma = tested on: SK-MEL-2 melanoma
EKVX NSCLC = tested on: EKVX NSCLC
SN12C renal = tested on: SN12C renal
UO-31 renal = tested on: UO-31 renal
TK-10 renal = tested on: TK-10 renal
ACHN renal = tested on: ACHN renal
CAKI-1 renal = tested on: CAKI-1 renal
A498 renal = tested on: A498 renal
CCRF-CEM leukemia = tested on: CCRF-CEM leukemia
MOLT-4 leukemia = tested on: MOLT-4 leukemia
SR leukemia = tested on: SR leukemia
RPMI-8226 leukemia = tested on: RPMI-8226 leukemia
OVCAR-8 ovarian = tested on: OVCAR-8 ovarian
OVCAR-5 ovarian = tested on: OVCAR-5 ovarian
OVCAR-4 ovarian = tested on: OVCAR-4 ovarian
SK-OV-3 ovarian = tested on: SK-OV-3 ovarian
IGROV1 ovarian = tested on: IGROV1 ovarian
OVCAR-3 ovarian = tested on: OVCAR-3 ovarian
HS 578T breast = tested on: HS 578T breast
NCI/ADR-RES ovarian = tested on: NCI/ADR-RES ovarian

Measured: growth

CC1(C)CCCN1CCCN1c2ccccc2Sc2ccc(Cl)cc21
inactive: SK-MEL-2 melanoma 117% | EKVX NSCLC 61.5% | SN12C renal 68.1% | UO-31 renal 42.3% | TK-10 renal 84.6% | ACHN renal 61.8% | CAKI-1 renal 60% | A498 renal 61.7% | CCRF-CEM leukemia 41.7% | MOLT-4 leukemia 41.7% | SR leukemia 35.7% | RPMI-8226 leukemia 28.6% | OVCAR-8 ovarian 95.8% | OVCAR-5 ovarian 89.3% | OVCAR-4 ovarian 53.2% | SK-OV-3 ovarian 75.5% | IGROV1 ovarian 60.2% | OVCAR-3 ovarian 68.5% | HS 578T breast 76.6% | NCI/ADR-RES ovarian 61%

COC(=O)Nc1nc2ccc(C(=O)c3cccc(I)c3)cc2[nH]1
active: CAKI-1 renal 5.37% | A498 renal -15.3% | CCRF-CEM leukemia 5.32% | SR leukemia -3.68% | RPMI-8226 leukemia 7.16% | OVCAR-8 ovarian 6.51% | OVCAR-3 ovarian -5.1% | NCI/ADR-RES ovarian -0.725%
inactive: SK-MEL-2 melanoma 12.1% | EKVX NSCLC 29.9% | SN12C renal 23.3% | UO-31 renal 28.8% | TK-10 renal 42.4% | ACHN renal 17.5% | MOLT-4 leukemia 19.1% | OVCAR-5 ovarian 28.6% | OVCAR-4 ovarian 28.3% | SK-OV-3 ovarian 30.3% | IGROV1 ovarian 14.9% | HS 578T breast 13.6%

Cc1c2c(cc[n+]1Cc1ccccc1)c1ccc(OCc3ccccc3)cc1n2Cc1ccccc1
inactive: TK-10 renal 11.8% | OVCAR-5 ovarian 13.5% | NCI/ADR-RES ovarian 65%
active: SK-MEL-2 melanoma -36% | EKVX NSCLC -28.8% | SN12C renal -86.6% | UO-31 renal -18.2% | ACHN renal 8.54% | CAKI-1 renal -5.76% | A498 renal -34.5% | CCRF-CEM leukemia -16.2% | MOLT-4 leukemia -51% | SR leukemia -52.5% | RPMI-8226 leukemia -21.6% | OVCAR-8 ovarian -70.9% | OVCAR-4 ovarian -3.79% | SK-OV-3 ovarian 7.67% | IGROV1 ovarian -65.1% | OVCAR-3 ovarian -97.1% | HS 578T breast -35.9%

COc1ccc(-c2nc(N/N=C/c3c[nH]c4ccccc34)nc(N3CCOCC3)c2C#N)cc1
active: SR leukemia -2.03%
inactive: SK-MEL-2 melanoma 97.8% | EKVX NSCLC 99.8% | SN12C renal 92.2% | UO-31 renal 63.7% | TK-10 renal 104% | ACHN renal 76.1% | CAKI-1 renal 98% | A498 renal 51.2% | CCRF-CEM leukemia 56.9% | MOLT-4 leukemia 55.6% | RPMI-8226 leukemia 71.9% | OVCAR-8 ovarian 92.5% | OVCAR-5 ovarian 125% | OVCAR-4 ovarian 105% | SK-OV-3 ovarian 115% | IGROV1 ovarian 80.9% | OVCAR-3 ovarian 90.4% | HS 578T breast 93.4% | NCI/ADR-RES ovarian 96.5%

COc1ccc(NS(=O)(=O)c2ccc(C)cc2)c([N+](=O)[O-])c1
inactive: SK-MEL-2 melanoma 110% | EKVX NSCLC 101% | SN12C renal 88.2% | UO-31 renal 86.3% | TK-10 renal 99.7% | ACHN renal 95.4% | CAKI-1 renal 98.2% | A498 renal 80% | CCRF-CEM leukemia 97% | MOLT-4 leukemia 96.3% | SR leukemia 100% | RPMI-8226 leukemia 96.7% | OVCAR-8 ovarian 104% | OVCAR-5 ovarian 106% | OVCAR-4 ovarian 115% | SK-OV-3 ovarian 105% | IGROV1 ovarian 102% | OVCAR-3 ovarian 106% | HS 578T breast 95.7% | NCI/ADR-RES ovarian 95.9%

CN(C)Cc1c(-c2ccccc2)[nH]c2ccccc12
inactive: SK-MEL-2 melanoma 108% | EKVX NSCLC 92.3% | SN12C renal 99.4% | UO-31 renal 100% | TK-10 renal 102% | ACHN renal 106% | CAKI-1 renal 101% | A498 renal 75.7% | CCRF-CEM leukemia 86.5% | MOLT-4 leukemia 99.4% | SR leukemia 95.6% | RPMI-8226 leukemia 85.7% | OVCAR-8 ovarian 102% | OVCAR-5 ovarian 96.1% | OVCAR-4 ovarian 117% | SK-OV-3 ovarian 81.7% | IGROV1 ovarian 110% | OVCAR-3 ovarian 103% | HS 578T breast 100% | NCI/ADR-RES ovarian 98.2%

Clc1nc(Cl)c2ncn(CCOCCn3cnc4c(Cl)nc(Cl)nc43)c2n1
active: SK-MEL-2 melanoma -76.8% | EKVX NSCLC -91.1% | SN12C renal -83.6% | UO-31 renal -95.4% | TK-10 renal -86% | ACHN renal -89.1% | CAKI-1 renal -94.6% | A498 renal -92.4% | CCRF-CEM leukemia -45.2% | MOLT-4 leukemia -68.9% | SR leukemia -75.9% | RPMI-8226 leukemia -52.8% | OVCAR-8 ovarian -83.2% | OVCAR-5 ovarian -85% | OVCAR-4 ovarian -86.1% | SK-OV-3 ovarian -98.3% | IGROV1 ovarian -95.6% | OVCAR-3 ovarian -97.4% | HS 578T breast -42.5% | NCI/ADR-RES ovarian -56%

COc1ccc(NC(=O)c2sc3nc(C)c(C(=O)c4ccc(OC)cc4)cc3c2N)cc1
inactive: SK-MEL-2 melanoma 23% | EKVX NSCLC 68.5% | SN12C renal 63.8% | UO-31 renal 45.5% | TK-10 renal 55% | ACHN renal 82.8% | CAKI-1 renal 42.6% | CCRF-CEM leukemia 36% | MOLT-4 leukemia 27.5% | RPMI-8226 leukemia 41.3% | OVCAR-8 ovarian 62.1% | OVCAR-5 ovarian 72.6% | OVCAR-4 ovarian 61.7% | SK-OV-3 ovarian 42.7% | IGROV1 ovarian 50.2% | OVCAR-3 ovarian 25% | HS 578T breast 40.4% | NCI/ADR-RES ovarian 48.9%
active: A498 renal -3.91% | SR leukemia 7.62%

COc1ccc(C(O)c2cc3c(N)c(C(=O)Nc4ccc(Br)cc4)sc3nc2C)cc1 (stereo not given)
active: A498 renal -1.93% | CCRF-CEM leukemia 6.36% | SR leukemia -8% | RPMI-8226 leukemia -4.62% | OVCAR-3 ovarian -34.9% | HS 578T breast 3.84%
inactive: SK-MEL-2 melanoma 33.7% | EKVX NSCLC 32% | SN12C renal 36% | UO-31 renal 43% | TK-10 renal 39.5% | ACHN renal 37.8% | CAKI-1 renal 32.5% | MOLT-4 leukemia 17.5% | OVCAR-8 ovarian 30.6% | OVCAR-5 ovarian 59% | OVCAR-4 ovarian 42.9% | SK-OV-3 ovarian 27.7% | IGROV1 ovarian 43.6% | NCI/ADR-RES ovarian 18.5%

COc1cc(NCC(C)(O)CN(CC(C)C)CC(C)C)c2nc(C)ccc2c1 (stereo not given)
inactive: SK-MEL-2 melanoma 96.8% | EKVX NSCLC 91.5% | SN12C renal 81% | UO-31 renal 54.5% | TK-10 renal 119% | ACHN renal 79% | CAKI-1 renal 67.7% | A498 renal 56.5% | CCRF-CEM leukemia 85.4% | MOLT-4 leukemia 80.7% | SR leukemia 87.7% | RPMI-8226 leukemia 68.6% | OVCAR-8 ovarian 86.9% | OVCAR-5 ovarian 89.5% | OVCAR-4 ovarian 23.2% | SK-OV-3 ovarian 98.6% | IGROV1 ovarian 73.4% | OVCAR-3 ovarian 24.8% | HS 578T breast 83.9% | NCI/ADR-RES ovarian 79.6%

COc1ccc(C(=O)c2cc3c(N)c(C(=O)Nc4cccc5ccccc45)sc3nc2C)cc1
active: A498 renal -7.9% | CCRF-CEM leukemia 8.02% | SR leukemia -11.9% | RPMI-8226 leukemia 5.61% | OVCAR-8 ovarian -5.04% | OVCAR-3 ovarian -7.2% | NCI/ADR-RES ovarian 8.37%
inactive: SK-MEL-2 melanoma 37.4% | EKVX NSCLC 36% | SN12C renal 22.5% | UO-31 renal 36.3% | TK-10 renal 60.5% | ACHN renal 30.5% | CAKI-1 renal 20.9% | MOLT-4 leukemia 13.8% | OVCAR-5 ovarian 39.9% | OVCAR-4 ovarian 37.2% | SK-OV-3 ovarian 32% | IGROV1 ovarian 23.8% | HS 578T breast 11.3%

Clc1ccc(N2N=C(c3cccc(Nc4ccncc4)c3)CC2c2ccc3c(c2)OCO3)cc1 (stereo not given)
inactive: SK-MEL-2 melanoma 94.4% | EKVX NSCLC 74.8% | SN12C renal 62.6% | UO-31 renal 41.9% | TK-10 renal 83.5% | ACHN renal 41.6% | CAKI-1 renal 10% | A498 renal 69.7% | RPMI-8226 leukemia 44.1% | OVCAR-8 ovarian 26.7% | OVCAR-5 ovarian 73.9% | OVCAR-4 ovarian 44.7% | SK-OV-3 ovarian 54.8% | IGROV1 ovarian 20.7% | OVCAR-3 ovarian 23.5% | HS 578T breast 68.9% | NCI/ADR-RES ovarian 31.2%
active: CCRF-CEM leukemia 5.74% | MOLT-4 leukemia 2.58% | SR leukemia 6.11%

Fc1ccc(C2CC(c3cccc(Nc4ccncc4)c3)=NN2c2cc(Cl)cc(Cl)c2)cc1 (stereo not given)
active: CCRF-CEM leukemia 0.277% | MOLT-4 leukemia 1.57% | SR leukemia 2.89% | OVCAR-8 ovarian -18.3%
inactive: SK-MEL-2 melanoma 105% | EKVX NSCLC 80% | SN12C renal 72% | UO-31 renal 47.6% | TK-10 renal 74.8% | ACHN renal 43.3% | CAKI-1 renal 31.1% | A498 renal 94.5% | RPMI-8226 leukemia 20.9% | OVCAR-5 ovarian 87.5% | OVCAR-4 ovarian 15.8% | SK-OV-3 ovarian 83.3% | IGROV1 ovarian 25.1% | OVCAR-3 ovarian 62.1% | HS 578T breast 57.8% | NCI/ADR-RES ovarian 64.3%

O=C(O)c1ccc[n+](CC(=O)N2CCN(c3cc4c(cc3F)c(=O)c(C(=O)O)cn4C3CC3)CC2)c1
inactive: SK-MEL-2 melanoma 86.1% | EKVX NSCLC 107% | SN12C renal 29.4% | UO-31 renal 71.8% | TK-10 renal 112% | ACHN renal 72.8% | CAKI-1 renal 92.8% | A498 renal 98% | MOLT-4 leukemia 12.6% | SR leukemia 17.2% | RPMI-8226 leukemia 75.4% | OVCAR-8 ovarian 79.7% | OVCAR-5 ovarian 107% | OVCAR-4 ovarian 60.4% | SK-OV-3 ovarian 109% | IGROV1 ovarian 95.8% | OVCAR-3 ovarian 55.6% | HS 578T breast 87.9% | NCI/ADR-RES ovarian 94.7%
active: CCRF-CEM leukemia -25.6%

COc1cc(C2CC(c3cccc(Nc4ccncc4)c3)=NN2c2ccc(Cl)cc2)cc(OC)c1OC (stereo not given)
inactive: SK-MEL-2 melanoma 55.8% | EKVX NSCLC 65.2% | SN12C renal 54.7% | UO-31 renal 42.4% | TK-10 renal 68.4% | CAKI-1 renal 19.2% | A498 renal 64.1% | OVCAR-5 ovarian 72.1% | SK-OV-3 ovarian 64.5% | HS 578T breast 27.8% | NCI/ADR-RES ovarian 42.7%
active: ACHN renal -62.1% | CCRF-CEM leukemia -9.68% | MOLT-4 leukemia -17.3% | SR leukemia 2.48% | RPMI-8226 leukemia -18.7% | OVCAR-8 ovarian -26.5% | OVCAR-4 ovarian 6.52% | IGROV1 ovarian 4.16% | OVCAR-3 ovarian -25.3%

From PubChem BioAssay (NCI)
